# Many of the other results were omitted from the sample, so the strongest signals are more common in it than they were.
# B1: MUC1-SEA-mFcIgG2a (Homo sapiens), P15941 (SEA domain only) (protein)
# chain: DAAQPARRAVRSSSELTSEQKLISEEDLSRLVHNGTSARATTTPASKSTPFSIPSHHSDTPTTLASHSTKTDASSTHHSTVPPLTSSNHSTSPQLSTGVSFFFLSFHISNLQFNSSLEDPSTDYYQELQRDISEMFLQIYKQGGFLGLSNIKFRPGSVVVQLTLAFREGTINVHDVETQFNQYKTEAASRYNLTISDASVSDVPFPFSAQSGSDDDDKALEPRGPTIKPCPPCKCPAPNLLGGPSVFIFPPKIKDVLMISLSPIVTCVVVDVSEDDPDVQISWFVNNVEVHTAQTQTHREDYNSTLRVVSALPIQHQDWMSGKEFKCKVNNKDLPAPIERTISKPKGSVRAPQVYVLPPPEEEMTKKQVTLTCMVTDFMPEDIYVEWTNNGKTELNYKNTEPVLDSDGSYFMYSKLRVEKKNWVERNSYSCSVVHEGLHNHHTTKSFSRTPGKHHHHH
# B2: LYVE-1 (Homo sapiens), Q9Y5Y7 (protein)
# chain: MARCFSLVLLLTSIWTTRLLVQGSLRAEELSIQVSCRIMGITLVSKKANQQLNFTEAKEACRLLGLSLAGKDQVETALKASFETCSYGWVGDGFVVISRISPNPKCGKNGVGVLIWKVPVSRQFAAYCYNSSDTWTNSCIPEIITTKDPIFNTQTATQTTEFIVSDSTYSVASPYSTIPAPTTTPPAPASTSIPRRKKLICVTEVFMETSTMSTETEPFVENKAAFKNEAAGDPEVKFNWYVDGVEVHNAKPREEQYNSTYRVVSLVTVLHQDWLNGKEYKCKVSNKALPAPIEKTISKAKGQPREPQVYTLPPSRDELTKNQVSLTCLVKGFYPSDIAVEWESNGQPENNYKTTPPVLDSDGSFFLYSKLTVDKSRWQQGNVFSCSVMHEALHNHYTQRSLSLSPGK
# What was measured:
# Assay in all cases: glycan array binding signal (z-score within array); higher = stronger binding
# Conditions in all cases: glycan notation: IUPAC condensed, linker removed
# Fuc(a1-2)Gal = target: Fuc(a1-2)Gal
# Summary of the method: (§1)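 Glycan array binding is given as a within-array Z-score, which can be read as non-binding when negative. The arrays, 3228 of them, came from the Consortium for Functional Glycomics database and were retained only where the protein sequence was available. Z-scores were averaged across arrays of the same protein sequence at different concentrations or buffers and across linkers.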
# Fuc(a1-2)Gal(b1-3)GalNAc = target: Fuc(a1-2)Gal(b1-3)GalNAc
# Summary of the method: as §1
# [1] = target: Fuc(a1-2)Gal(b1-3)GalNAc(b1-3)Gal
# Summary of the method: as §1
# Fuc(a1-2)Gal(b1-3)GlcNAc = target: Fuc(a1-2)Gal(b1-3)GlcNAc
# Summary of the method: as §1
# Fuc(a1-2)Gal(b1-4)Glc = target: Fuc(a1-2)Gal(b1-4)Glc
# Summary of the method: as §1
# [2] = target: Fuc(a1-2)Gal6S(b1-4)Glc6S
# Summary of the method: as §1
# Fuc(a1-2)[Gal(a1-3)]Gal = target: Fuc(a1-2)[Gal(a1-3)]Gal
# Summary of the method: as §1
# [3] = target: Fuc(a1-2)[GalNAc(b1-3)]Gal
# Summary of the method: as §1
# [4] = target: Fuc(a1-3)[Gal(b1-4)]GlcNAc
# Summary of the method: as §1
# [5] = target: Fuc(a1-3)[Gal(b1-4)]GlcNAc(b1-2)Man(a1-6)[Gal(b1-4)GlcNAc(b1-2)Man(a1-3)]Man(b1-4)GlcNAc(b1-4)GlcNAc
# Summary of the method: as §1
# [6] = target: Fuc(a1-3)[Gal(b1-4)]GlcNAc(b1-4)Gal(b1-4)[Fuc(a1-3)]GlcNAc(b1-4)Gal(b1-4)[Fuc(a1-3)]GlcNAc
# Summary of the method: as §1
# [7] = target: Fuc(a1-3)[Gal3S(b1-4)]GlcNAc6S
# Summary of the method: as §1
# [8] = target: Gal(b1-4)GlcNAc(b1-6)Gal(b1-4)GlcNAc(b1-6)GalNAc
# Summary of the method: as §1
# [9] = target: Gal3S(b1-3)[Fuc(a1-4)]GlcNAc
# Summary of the method: as §1
# Gal3S(b1-4)Glc6S = target: Gal3S(b1-4)Glc6S
# Summary of the method: as §1
# Gal3S6S(b1-4)GlcNAc6S = target: Gal3S6S(b1-4)GlcNAc6S
# Summary of the method: as §1
# Gal4S6S(b1-4)GlcNAc = target: Gal4S6S(b1-4)GlcNAc
# Summary of the method: as §1
# Gal6S(b1-4)Glc6S = target: Gal6S(b1-4)Glc6S
# Summary of the method: as §1
# [10] = target: GlcNAc(a1-6)Gal(b1-4)GlcNAc
# Summary of the method: as §1
# GlcNAc(b1-3)Gal = target: GlcNAc(b1-3)Gal
# Summary of the method: as §1
# [11] = target: GlcNAc(b1-4)Gal(b1-4)GlcNAc
# Summary of the method: as §1
# [12] = target: GlcNAc(b1-4)[GlcNAc(b1-6)]GalNAc
# Summary of the method: as §1
# [13] = target: Man(a1-2)Man(a1-3)[Man(a1-6)]Man(a1-6)[Man(a1-2)Man(a1-3)]Man(b1-4)GlcNAc(b1-4)GlcNAc
# Summary of the method: as §1
# [14] = target: Man(a1-3)[Man(a1-6)]Man(b1-4)GlcNAc(b1-4)GlcNAc
# Summary of the method: as §1
# Man(a1-6)Man = target: Man(a1-6)Man
# Summary of the method: as §1
# [15] = target: Neu5Ac(a2-6)Gal(b1-4)GlcNAc(b1-2)Man(a1-3)[Gal(b1-4)GlcNAc(b1-2)Man(a1-6)]Man(b1-4)GlcNAc(b1-4)GlcNAc
# Summary of the method: as §1
# [16] = target: Neu5Ac(a2-6)Gal(b1-4)GlcNAc(b1-3)Gal(b1-4)GlcNAc
# Summary of the method: as §1
# [17] = target: Neu5Ac(a2-8)Neu5Ac(a2-3)[GalNAc(b1-4)]Gal(b1-4)Glc
# Summary of the method: as §1
# [18] = target: Fuc(a1-3)[Gal3S(b1-4)]Glc6S
# Summary of the method: as §1
# Gal(a1-3)GalNAc = target: Gal(a1-3)GalNAc
# Summary of the method: as §1
# Gal(a1-4)Gal(b1-4)Glc = target: Gal(a1-4)Gal(b1-4)Glc
# Summary of the method: as §1
# Gal(a1-4)GlcNAc = target: Gal(a1-4)GlcNAc
# Summary of the method: as §1
# Gal(b1-2)Gal = target: Gal(b1-2)Gal
# Summary of the method: as §1
# [19] = target: Gal(b1-4)GalNAc(a1-3)[Fuc(a1-2)]Gal(b1-4)GlcNAc
# Summary of the method: as §1
# [20] = target: Gal(b1-4)GlcNAc(b1-3)GalNAc
# Summary of the method: as §1
# Gal3S(b1-4)GlcNAc = target: Gal3S(b1-4)GlcNAc
# Summary of the method: as §1
# [21] = target: Gal3S(b1-4)[Fuc(a1-3)]Glc
# Summary of the method: as §1
# GalNAc(b1-4)GlcNAc = target: GalNAc(b1-4)GlcNAc
# Summary of the method: as §1
# GlcA(b1-3)Gal = target: GlcA(b1-3)Gal
# Summary of the method: as §1
# [22] = target: GlcNAc(b1-4)GlcNAc(b1-4)GlcNAc(b1-4)GlcNAc(b1-4)GlcNAc(b1-4)GlcNAc
# Summary of the method: as §1
# [23] = target: Neu5Ac(a2-3)Gal(b1-3)GalNAc
# Summary of the method: as §1
# [24] = target: Neu5Ac(a2-3)Gal(b1-3)GalNAc(b1-3)Gal(a1-4)Gal(b1-4)Glc
# Summary of the method: as §1
# [25] = target: Neu5Ac(a2-3)Gal(b1-3)GalNAc(b1-4)[Neu5Ac(a2-3)]Gal(b1-4)Glc
# Summary of the method: as §1
# [26] = target: Neu5Ac(a2-3)Gal(b1-3)[Neu5Ac(a2-6)]GalNAc
# Summary of the method: as §1
# Neu5Ac(a2-3)Gal(b1-4)Glc = target: Neu5Ac(a2-3)Gal(b1-4)Glc
# Summary of the method: as §1
# [27] = target: Neu5Ac(a2-3)Gal(b1-4)GlcNAc(b1-2)Man(a1-3)[GlcNAc(b1-2)Man(b1-4)GlcNAc(b1-2)Man(a1-6)]Man(b1-4)GlcNAc(b1-4)GlcNAc
# Summary of the method: as §1
# [28] = target: Neu5Ac(a2-3)Gal(b1-4)GlcNAc(b1-6)[Neu5Ac(a2-3)Gal(b1-3)]GalNAc
# Summary of the method: as §1
# [29] = target: Neu5Ac(a2-3)Gal(b1-4)GlcNAc6S
# Summary of the method: as §1
# [30] = target: Neu5Ac(a2-3)Gal(b1-4)[Fuc(a1-3)]GlcNAc(b1-3)Gal(b1-4)[Fuc(a1-3)]GlcNAc(b1-3)Gal(b1-4)[Fuc(a1-3)]GlcNAc
# Summary of the method: as §1
# [31] = target: Neu5Ac(a2-3)GalNAc(b1-4)GlcNAc
# Summary of the method: as §1
# [32] = target: Neu5Ac(a2-6)Gal(b1-4)GlcNAc(b1-2)Man(a1-3)[GlcNAc(b1-2)Man(a1-6)]Man(b1-4)GlcNAc(b1-4)GlcNAc
# Summary of the method: as §1
# [33] = target: Neu5Ac(a2-6)Gal(b1-4)GlcNAc(b1-2)Man(a1-6)[GlcNAc(b1-2)Man(a1-3)]Man(b1-4)GlcNAc(b1-4)GlcNAc
# Summary of the method: as §1
# [34] = target: Neu5Ac(a2-6)GalNAc(b1-4)GlcNAc
# Summary of the method: as §1
binder,measurement,setting,value
B1,glycan array binding signal (z-score),Fuc(a1-2)Gal,-0.228
same,glycan array binding signal (z-score),Fuc(a1-2)Gal(b1-3)GalNAc,-0.514
same,glycan array binding signal (z-score),[1],7.39
same,glycan array binding signal (z-score),Fuc(a1-2)Gal(b1-3)GlcNAc,0.04
same,glycan array binding signal (z-score),Fuc(a1-2)Gal(b1-4)Glc,0.163
same,glycan array binding signal (z-score),[2],1.99
same,glycan array binding signal (z-score),Fuc(a1-2)[Gal(a1-3)]Gal,0.424
same,glycan array binding signal (z-score),[3],-0.373
same,glycan array binding signal (z-score),[4],0.485
same,glycan array binding signal (z-score),[5],-0.32
same,glycan array binding signal (z-score),[6],-0.045
same,glycan array binding signal (z-score),[7],1.11
same,glycan array binding signal (z-score),[8],-0.381
same,glycan array binding signal (z-score),[9],-0.332
same,glycan array binding signal (z-score),Gal3S(b1-4)Glc6S,2.09
same,glycan array binding signal (z-score),Gal3S6S(b1-4)GlcNAc6S,3.49
same,glycan array binding signal (z-score),Gal4S6S(b1-4)GlcNAc,0.978
same,glycan array binding signal (z-score),Gal6S(b1-4)Glc6S,2.14
same,glycan array binding signal (z-score),[10],-0.14
same,glycan array binding signal (z-score),GlcNAc(b1-3)Gal,-0.151
same,glycan array binding signal (z-score),[11],-0.565
same,glycan array binding signal (z-score),[12],-0.223
same,glycan array binding signal (z-score),[13],-0.266
same,glycan array binding signal (z-score),[14],-0.235
same,glycan array binding signal (z-score),Man(a1-6)Man,-0.113
same,glycan array binding signal (z-score),[15],-0.245
same,glycan array binding signal (z-score),[16],-0.465
same,glycan array binding signal (z-score),[17],-0.453
B2,glycan array binding signal (z-score),Fuc(a1-2)Gal,-0.222
same,glycan array binding signal (z-score),Fuc(a1-2)[Gal(a1-3)]Gal,0.242
same,glycan array binding signal (z-score),[18],-0.066
same,glycan array binding signal (z-score),Gal(a1-3)GalNAc,-0.27
same,glycan array binding signal (z-score),Gal(a1-4)Gal(b1-4)Glc,-0.09
same,glycan array binding signal (z-score),Gal(a1-4)GlcNAc,-0.269
same,glycan array binding signal (z-score),Gal(b1-2)Gal,-0.409
same,glycan array binding signal (z-score),[19],-0.338
same,glycan array binding signal (z-score),[20],-0.411
same,glycan array binding signal (z-score),Gal3S(b1-4)GlcNAc,-0.036
same,glycan array binding signal (z-score),[21],-0.34
same,glycan array binding signal (z-score),GalNAc(b1-4)GlcNAc,-0.259
same,glycan array binding signal (z-score),GlcA(b1-3)Gal,-0.466
same,glycan array binding signal (z-score),[22],-0.624
same,glycan array binding signal (z-score),[23],3.93
same,glycan array binding signal (z-score),[24],1.74
same,glycan array binding signal (z-score),[25],4.82
same,glycan array binding signal (z-score),[26],0.133
same,glycan array binding signal (z-score),Neu5Ac(a2-3)Gal(b1-4)Glc,0.324
same,glycan array binding signal (z-score),[27],-0.128
same,glycan array binding signal (z-score),[28],6.79
same,glycan array binding signal (z-score),[29],-0.351
same,glycan array binding signal (z-score),[30],5.13
same,glycan array binding signal (z-score),[31],3.73
same,glycan array binding signal (z-score),[32],-0.596
same,glycan array binding signal (z-score),[33],-0.436
same,glycan array binding signal (z-score),[34],2.4
